D3 antag: blocks the human D3 dopamine receptor. P35462. D3R cells, DiscoveRx beta-arrestin luminescence, antagonist mode; active compounds read low. max response, negative = inhibition, %. 360,000 compounds, 2.5% hits. AID 652054; in the data active = max response below about -50%; inconclusive = no clear call, values can overlap the other calls
Target sequence (P35462 whole entry, looked up): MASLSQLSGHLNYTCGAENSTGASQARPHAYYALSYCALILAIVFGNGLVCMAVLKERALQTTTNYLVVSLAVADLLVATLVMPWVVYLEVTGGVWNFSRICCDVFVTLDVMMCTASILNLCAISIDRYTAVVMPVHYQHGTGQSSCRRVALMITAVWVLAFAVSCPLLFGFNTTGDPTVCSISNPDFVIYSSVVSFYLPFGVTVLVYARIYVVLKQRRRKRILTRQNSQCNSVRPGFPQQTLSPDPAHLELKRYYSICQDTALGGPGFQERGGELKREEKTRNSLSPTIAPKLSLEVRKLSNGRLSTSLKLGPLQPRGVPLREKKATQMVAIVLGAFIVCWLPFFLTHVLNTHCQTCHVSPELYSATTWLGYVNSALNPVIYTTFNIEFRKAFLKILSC
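Cells expressing the human receptor were seeded at 1500 cells/well, incubated overnight at 37 degrees C in 5% CO2, then exposed to library compounds with dopamine controls for 90 minutes at 37 degrees C before luminescent detection.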
BRCA1 expr act: increases BRCA1 expression. Potency, µM (top dose mostly 46.1 µM), actives largely listed as activators. MCF7-BRCA1-FFLuc reporter, luminescence, 48 h; response scale: scaled: vehicle 0%, 10 µM genistein 100%. 380,000 compounds, 1.1% hits. AID 624202; note: nearly all actives have a fitted effect of over 80% in size
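Reporter cells (MCF7, BRCA1 promoter-firefly luciferase) received library compounds across a concentration series for 48 h. End-point luminescence was measured and concentration-effect curves derived after normalization.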
DRD3 agonist: activates the human D3 dopamine receptor; P35462; D3R DiscoveRx beta-arrestin cells, luminescence, 90 min; max activation, %; 410,000 compounds, 0.58% hits; AID 652048; in the data active = max activation above about 30%
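Agonist-mode cell screen: cells plated at 1500/well and incubated overnight at 37 °C, then exposed to library compounds for 90 min at 37 °C. Detection reagent was added for 30–60 min at room temperature, and luminescence was read.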
B2AR arrestin: recruits beta-arrestin to the human beta2-adrenergic receptor | P07550 | beta-arrestin recruitment to beta2AR, cell-based reporter | Potency, µM (top dose mostly 46.1 µM), most hits filed as activators | 330,000 compounds, 0.02% hits; note: nearly all actives have a fitted effect of over 65% in size
RGS4 inhibitor: human RGS4 inhibition; P49798; Transcreener GDP fluorescence polarization, RGS4-accelerated GTP hydrolysis; Potency, µM (highest dose often 114 µM), actives largely listed as inhibitors; 390,000 compounds, 0.039% hits; note: nearly all actives have a fitted effect of over 75% in size
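MLSMR compounds (23 nl, pin-transferred) preincubated 10 min at room temperature with a 500nM (2x) first reagent, then RGS4 at 900nM (2x) plus Transcreener GDP mix added; fluorescence polarization (620/688 nm) read before and after 90 min at 30 °C.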
PTHR1 ag: activates the human parathyroid hormone receptor PTHR1. AID 743266. Q03431. HEK293 GP2 PTHR1 cells, GloSensor cAMP luminescence, 1 h. 410,000 compounds, 0.075% hits. Potency, µM (doses to about 115 µM), most hits filed as activators; note: nearly all actives have a fitted effect of over 55% in size
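HEK-293-derived GP2 cells expressing PTHR1 and a GloSensor cAMP reporter, 3,000/well, plated overnight, given luciferin plus IBMX (each 0.5 mM as added) for 1 h at 37 °C, then compound for 1 h at 37 °C. Luminescence was read after 15 min at room temperature.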
Large screens that a line does not name were inactive; ! = a repeat was not active. Hits are enriched below; roughly 3.7% of the tested compounds scored in any of these assays. Unless noted, calls come from the whole dose curve; as a rule, active = well fitted curve in the direction sought with a large enough effect; inconclusive = small, poorly fitted or top-dose-only effect, or another doubt; inactive = no such curve, though single readings can be large; an effect the other way counts as inactive or inconclusive.

O=C(c1ccc(C(F)(F)F)cc1)N1CCN(S(=O)(=O)c2ccc3c(c2)OCCCO3)CC1	none
O=C(NC(NNc1ccc([N+](=O)[O-])cc1)(C(F)(F)F)C(F)(F)F)c1ccc(Cl)cc1	D3 antag -74, RGS4 inhibitor inconclusive
O=C1NC(=O)/C(=C/c2ccc(-c3ccc(F)cc3O)o2)S1	RGS4 inhibitor 21.2µM (no result: D3 antag, BRCA1 expr act, DRD3 agonist, B2AR arrestin, PTHR1 ag)
O=C1CS/C(=N\N=C\c2ccco2)N1c1ccccc1	none
O=c1n(Cc2ccccc2Cl)nc2n1-c1ccccc1SC2	BRCA1 expr act 11µM
NC(=O)C1CCN(c2nc(-c3ccc(Br)cc3)cs2)CC1	BRCA1 expr act 1.78µM
Cc1ccc2nc(/C(C#N)=C\c3cc(C)n(-c4cccc([N+](=O)[O-])c4)c3C)[nH]c2c1	D3 antag -53, PTHR1 ag inconclusive
COc1ccc(F)cc1S(=O)(=O)N1CCC2(CC1)OCCN2S(=O)(=O)c1cccs1	none
CC(C)(C)C(=O)OCOC(=O)[C@@H]1N2C(=O)[C@@H](N=CN3CCCCCC3)[C@H]2SC1(C)C	DRD3 agonist 32!
O=C(COC(=O)c1ccc2c(c1)OCO2)Nc1ccccc1F	none
O=C(Nc1ccc(Oc2ccccc2)cc1)N[C@@H](Cc1ccccc1)C(=O)O	none
COc1cc(C(=S)N2CCOCC2)ccc1OS(=O)(=O)c1ccccc1[N+](=O)[O-]	none
COc1ccccc1CCn1cnc(Cc2ccccc2)c1C(C)C	none (no result: B2AR arrestin, RGS4 inhibitor)
CC1=C(c2ccc(C)cc2)S(=O)(=O)N(Cc2ccc(C(=O)NCc3ccccc3F)cc2)C1=O	none (no result: D3 antag, BRCA1 expr act, B2AR arrestin)
COC(=O)c1ccccc1NC(=O)CCS(=O)(=O)c1ccc(Br)s1	D3 antag -52
COc1ccc(-c2cn3nc(SCC(=O)NC4CCCCC4)ccc3n2)cc1	BRCA1 expr act 1.3µM
O=C(CN1CCc2ccccc2C1)Nc1ccc(Br)cc1	D3 antag -52
COc1cc(OC)cc(C(=O)Nc2ccc3c(c2)OCCO3)c1	BRCA1 expr act 13µM
COc1ccc(-c2noc(-c3nnn(-c4ccc(C(C)C)cc4)c3C)n2)cc1OC	DRD3 agonist 36 (no result: D3 antag, BRCA1 expr act, B2AR arrestin)
CC(C)(C)c1ccc(CN2CCN(C(c3ccccc3)c3ccc(Cl)cc3)CC2)cc1 (stereo unspecified)	none (no result: D3 antag, BRCA1 expr act, B2AR arrestin, RGS4 inhibitor, PTHR1 ag)
COc1ccc(C2CC(=O)c3cnc(NC(=O)c4ccccc4)nc3C2)cc1OC (stereo unspecified)	none
Clc1cccc(CN2CCc3c([nH]c4ccccc34)C2)c1	D3 antag -59, PTHR1 ag inconclusive
CSCCC(NS(=O)(=O)c1cccs1)C(=O)Nc1ccc(C)c(Cl)c1 (stereo unspecified)	none (no result: D3 antag, BRCA1 expr act, B2AR arrestin)
O=C(CCC(=O)N(CC(=O)NC1CCCCC1)Cc1cccs1)Nc1nccs1	none
CCOc1cc(/C=C(\C#N)C(=O)Nc2ccc(C)cc2)ccc1OCc1cc(=O)n2nc(CC)sc2n1	DRD3 agonist 48 (no result: D3 antag, B2AR arrestin)
CC(C)[C@H](Nc1ccc(C(F)(F)F)cc1[N+](=O)[O-])C(=O)O	none
CN1CCCN=C1/C=C/c1cccs1	D3 antag -58, PTHR1 ag inconclusive
CC(C)(C)c1nc(CN2CCCCC2)cc(CN2CCCCC2)c1O	D3 antag -72
O=C(CCSCCc1ccccn1)Nc1ccc(Cl)cn1	D3 antag -62
COc1cccc(CN2CCC2(C)C(=O)Nc2ccc3c(c2)CCN3C(C)=O)c1F (stereo unspecified)	none (no result: B2AR arrestin, RGS4 inhibitor)
Cc1ccccc1NC(=O)Cn1c(=O)n(Cc2ccccc2)c(=O)c2sc3ccccc3c21	none (no result: D3 antag, B2AR arrestin)
CCn1cnc2cc(NCc3cccs3)ccc21	BRCA1 expr act 14µM
O=C(COc1ccc2ccccc2c1)N1CCN(c2ccccc2)CC1	none
O=C(CCC1CCCN(Cc2cccc3c2OCO3)C1)NCc1ccc(F)c(F)c1 (stereo unspecified)	none
O=C(COC(=O)C1CC2CCCC(C1)C2=O)Nc1ccc(Cl)cn1 (stereo unspecified)	none
Cc1cc(C)nc(SCCCNCc2ccc(Br)cc2)n1	D3 antag -95

Assay outcomes (PubChem)
